# Assay results from PubChem BioAssay AID504848 (National Center for Advancing Translational Sciences (NCATS), 2011).
# Screen size: about 2,300 compounds; about 1,400 (61%) were called active. Not shown: some 29% with an inconclusive outcome. The set was probably picked from earlier hits. Some of the results follow. Values without a mark were called inactive. The call rests on the fitted dose curve; in most records, active means well fitted inhibition curve with a large enough effect; inconclusive means small, poorly fitted or top-dose-only effect, or effect the other way; inactive means no such curve, though single readings can be large or run the other way.
# Experiment: Confirmation screen for delayed death inhibitors of the malarial parasite plastid, 96 hour incubation; further: nearly all actives have a fitted effect of over 60% in size
# Conditions: P. falciparum luciferase growth in erythrocytes; series mostly up to 28.7 µM; activity change, negative = inhibition: at the top concentration
# From the text: The goal of this screen is to discover new antimalarial compounds that act by inhibiting the development of the apicoplast in the malarial parasite Plasmodium falciparum. The biochemical processes that make this organelle essential for erythrocytic stage parasites are not well understood. However, antibiotics, such as azithromycin and tetracycline, which target the apicoplast translational machinery, have a potent antimalarial effect. […] We have developed a cell-based assay that measures parasite growth based on the expression of an integrated copy of a firefly luciferase reporter. To detect small molecules that cause this "delayed death phenotype, erythrocytes infected with the luciferase-expressing parasites were incubated with compounds for either one or two generations, corresponding to 48 and 96 hours, respectively. Compounds that inhibit parasite growth in the second generation, but not the first, should be enriched in antimalarials that target the apicoplast. Growth inhibition is detected by a decrease in luciferase activity. MLPCN Grant: R21 NS059500 Assay Provider: David Fidock and Eric Ekland, Columbia University Keywords: NIH Roadmap, MLPCN, MLI, MLSMR, qHTS, NCGC, qHTS, malaria, luciferase, viability
# Four microliters of culture medium (RPMI 1640 with 0.5% w/v Albumax (GIBCO), 24 mM sodium bicarbonate and 10 ug/mL gentamycin) were dispensed by a Multi-drop Combi into white solid 1536-well plates (Grenier) and 23 nL compound was added by a pin tool. Four microliters of infected erythrocytes (2% hematocrit, 0.1% parasitemia final concentration) in culture medium were dispensed and the plates incubated for 96 hours at 37 C in 5% CO2. Two microliters of luciferase detection reagent was added and luminescence was detected by a ViewLux (PerkinElmer) reader
# On the % scale 0 is the no-effect control and ±100 the full control effect; potency means the concentration at half of the fitted maximal effect.
Structure (SMILES),Potency,"activity change, negative = inhibition"
NC1=NC[C@@H](Cc2ccc(O)cc2)N1CCc1cccc(F)c1,3.98 µM (active),–
CCS(=O)(=O)N1Cc2ccccc2CC1C(=O)Nc1cccc(OC)c1 (configuration not stated),–,11%
COc1cnc(-c2ccccn2)nc1Oc1ccc(C(C)(C)C)cc1,2.51 µM (active),–
O=C(CSc1nnc(-c2ccco2)o1)N1c2ccccc2CCc2ccccc21,7.94 µM (active),–
O=C(NC1CCCC1)c1ccc([N+](=O)[O-])s1,10 µM (active),–
COC(=O)[C@@H]1C[C@]2(OC(=O)c3ccccc3)C=CC(=O)C[C@@H]2N1C(=O)OCc1ccccc1,12.6 µM (active),–
O=[N+]([O-])c1ccc(Sc2cccc3cccnc23)c([N+](=O)[O-])c1,2.82 µM (active),–
O=C(/C=C/c1ccccc1)/C=C/c1ccccc1,2.51 µM (active),–
O=C(NCC1CCCO1)c1ccc(Cn2c(=S)[nH]c3ccccc3c2=O)cc1 (configuration not stated),14.1 µM (active),–
COc1ccc(C(=O)CC(SCC(NC(C)=O)C(=O)O)c2ccc(Cl)cc2)cc1OC (configuration not stated),11.2 µM (active),–
CCOc1ccc(-c2cc(C(=O)N/N=C(\C)c3cccnc3)c3ccccc3n2)c(OCC)c1,14.1 µM (active),–
COc1ccc(CN2CCC(Oc3ccc(C(=O)NCc4ccccn4)cc3)CC2)c(F)c1,12.6 µM (active),–
CCc1ccc(C(=O)NNc2ccc(C)c(Cl)c2)cc1,–,-10.3%
CC(C)C[C@H](NC(=O)c1nc[nH]c1C(=O)N1CCN(C(=O)OC(C)(C)C)CC1)C(=O)OC(C)(C)C,15.8 µM (active),–
CC(C)(CNC(=O)/C=C/c1ccc(F)cc1)CNC(=O)/C=C/c1ccc(F)cc1,8.91 µM (active),–
Cc1ncc(CO)c(/C=N/NC(=S)Nc2ccc(F)cc2)c1O,14.1 µM (active),–
COc1ccccc1OCC(=O)Nc1ccc(S(=O)(=O)N2CCCCCC2)cc1,12.6 µM (active),–
CCOc1ccc(CNC(=O)c2cc3oc4ccccc4c3n2C)cc1,–,12.8%
N#CC1=C(N)Oc2n[nH]c(-c3cccnc3)c2C1c1ccc([N+](=O)[O-])o1 (configuration not stated),15.8 µM (active),–
CCOC(=O)c1c[nH]c2cc(OCC(C)C)c(OCC(C)C)cc2c1=O,0.178 µM (active),–
CCN(CC)CCC[C@H](C)Nc1c2ccc(Cl)cc2nc2ccc(OC)cc12,0.224 µM (active),–
CCOC(=O)c1c(NC(=O)CSc2c[nH]c3ccccc23)sc2c1CCCC2,12.6 µM (active),–
Cc1cccc(N(C)C(=O)CN(C)S(=O)(=O)c2ccc3c(c2)c(=O)n(C)c(=O)n3C)c1,12.6 µM (active),–

Structure (SMILES),Potency,"activity change, negative = inhibition"
CC(=O)N1c2ccc(S(=O)(=O)NCCC(=O)NC3CCCC(C)C3C)cc2CC1C (configuration not stated),14.1 µM (active),–
O=C1NC(=S)S/C1=C\C=C\c1ccc([N+](=O)[O-])o1,2 µM (active),–
S=c1[nH]nc(-c2ccccn2)n1/N=C/c1ccc(-c2ccccc2Br)o1,–,-12.3%
Cc1cc(C)cc(-n2c(N)c(C(=O)Nc3c(C)n(C)n(-c4ccccc4)c3=O)c3nc4ccccc4nc32)c1,3.16 µM (active),–
COc1ccc2c(ccc[n+]2CC(=O)c2ccccc2)c1,14.1 µM (active),–
CCN(CC)CCn1c2c(c(SCC(=O)Nc3nc4ccccc4s3)nc1=O)CCCC2,2 µM (active),–
CN(C)c1ccc(CN(C(=O)c2ccccc2Br)C2CCS(=O)(=O)C2)cc1 (configuration not stated),14.1 µM (active),–
OCC1(CCOc2ccccc2)CCN(Cc2nc3ccc(F)cc3[nH]2)CC1,12.6 µM (active),–
COc1ccc(C(=O)NC2CC2)cc1OC1CCN(Cc2ccccc2)CC1,14.1 µM (active),–
Cc1cc(=O)n2nc(N3CCC(C(=O)NCc4ccc(F)cc4)CC3)sc2n1,8.91 µM (active),–
CO[C@H](C(=O)[C@@H](O)[C@@H](C)O)C1Cc2cc3cc(O[C@H]4C[C@@H](O[C@H]5C[C@@H](O)[C@H](O)[C@@H](C)O5)[C@@H](O)[C@@H](C)O4)c(C)c(O)c3c(O)c2C(=O)[C@H]1O[C@H]1C[C@@H](O[C@H]2C[C@@H](O[C@H]3C[C@](C)(O)[C@H](O)[C@@H](C)O3)[C@H](O)[C@@H](C)O2)[C@H](O)[C@@H](C)O1 (some centres not stated),0.562 µM (active),–
O=C(C[n+]1ccccc1)Nc1ccc(Cl)c([N+](=O)[O-])c1,7.08 µM (active),–
CCN1CCN(Cc2c(O)ccc3c2O/C(=C\C=C\c2ccccc2)C3=O)CC1,4.47 µM (active),–
O=C(N/N=C(\CC(=O)c1cccs1)C(F)(F)F)c1ccncc1,–,-31.4%
Fc1ccccc1C1c2[nH]c3ccccc3c2CCN1Cc1cccn1-c1ncccn1 (configuration not stated),12.6 µM (active),–
CCCN1C2=C(C(=O)CCC2)C(c2ccc(O)c(Br)c2)C2=C1CCCC2=O,12.6 µM (active),–
CCCc1cc(C(=O)N2CCCC(N3CCN(c4ccccc4F)CC3)C2)n(C)n1 (configuration not stated),10 µM (active),–
Cc1c(OC(C)C(=O)NCc2cccnc2)ccc2c3c(c(=O)oc12)CCCC3 (configuration not stated),1.26 µM (active),–
CCOc1ccccc1CNC(=O)c1cc2oc3ccccc3c2n1C,12.6 µM (active),–
CC(=O)Nc1sc(C)c(C)c1C(=O)OCC(=O)N(CC(C)C)C1CCS(=O)(=O)C1 (configuration not stated),12.6 µM (active),–
Cc1ccc(C)c(-c2cc(C(=O)NNC(=S)NCC(C)C)c3ccccc3n2)c1,11.2 µM (active),–
CC(C)c1ccc(/C=C2\SC(=S)N(CCC(=O)N3CCCCC3CCO)C2=O)cc1 (configuration not stated),1.26 µM (active),–
O=C(CCl)Nc1cn(-c2ccccc2)nc1-c1ccccc1,11.2 µM (active),–

Structure (SMILES),Potency,"activity change, negative = inhibition"
O=C(CSc1nnc2ccc(-c3cccnc3)nn12)Nc1cccc(F)c1,8.91 µM (active),–
CCOC(=O)c1c(-c2ccc(-c3ccccc3)cc2)csc1NC(=O)c1cccc(N2C(=O)CCC2=O)c1,2.24 µM (active),–
Cc1cc(C(C)(C)C)cc(C)c1CCNC(=O)c1ccc[n+]([O-])c1,12.6 µM (active),–
COc1cc(OC)c2c(-c3cccc(-c4cccc(N)c4)c3)cc(=O)oc2c1,10 µM (active),–
O=C(c1ccc2c(c1)N(Cc1cccc(Cl)c1)C(=O)c1ccccc1S2(=O)=O)N1CCN(c2ccccn2)CC1,2.82 µM (active),–
CCn1c(=O)c(CCC(=O)N2CCOCC2)c(C)c2c(C)nn(-c3ccccc3)c21,10 µM (active),–
COCCn1c(=NC(=O)/C=C/c2ccccc2)sc2cc(NC(C)=O)ccc21,7.94 µM (active),–
CC(C)(C)Nc1nc(Cl)nc(NC2CCCCC2)n1,12.6 µM (active),–
COc1cccc(Nc2ccc(N3CCCCC3)cc2)c1OC,0.355 µM (active),–
COc1ccc(/C=C/C(=O)c2ccc(C(=O)/C=C/c3ccc(OC)c(OC)c3)cc2)cc1OC,–,-104%
O=C(NCc1cccnc1)c1ccc(NS(=O)(=O)c2ccccc2)cc1,7.08 µM (active),–
O=S1(=O)C=C(Sc2nnc(-c3ccccc3)o2)c2ccccc21,14.1 µM (active),–
Cc1cccc(C(=O)Nc2ccccc2SCC2CSc3nc4ccccc4c(=O)n32)c1 (configuration not stated),3.98 µM (active),–
Cc1cc(C)c(C(=O)/C=C/c2cccc3ccccc23)c(=O)[nH]1,6.31 µM (active),–
COc1ccc(-n2c(=O)/c(=C\c3cccs3)s/c2=C(/C#N)C(=O)N2CCN(C)CC2)cc1,–,-6.92%
C[C@H](NC(=O)c1nc[nH]c1C(=O)N[C@H](C)c1ccccc1)C(=O)OCc1ccccc1,–,-12.3%
O=C1C(=O)c2ccccc2C(O)=C1C1CCC(c2ccc(Cl)cc2)CC1 (configuration not stated),0.0158 µM (active),–
CCN(CC)S(=O)(=O)c1ccc(N2CCOCC2)c(NC(=O)C2CSC3(C)CCC(=O)N23)c1 (configuration not stated),5.62 µM (active),–
COc1cccc(NC(=O)c2ccc(CN3CCN(c4ccccc4)CC3)cc2)c1,14.1 µM (active),–
COc1ccc(CNc2ncc(-c3ccc(Cl)cc3)n2C)c(OC)c1OC,12.6 µM (active),–
COc1ccccc1OCC(=O)Nc1nc2c(s1)CCCC2,–,52.6%
COCCn1c(SC(C)C(=O)Nc2ncc(Cl)cc2Cl)nc2ccccc21 (configuration not stated),15.8 µM (active),–
O=[N+]([O-])c1cccc(-c2c[n+]3c(n2-c2ccccc2)SCC3)c1,1.78 µM (active),–

Structure (SMILES),Potency,"activity change, negative = inhibition"
CCn1c(/C=C/N(C(C)=O)c2ccccc2)[n+](CC)c2ccc(Cl)cc21,1 µM (active),–
CCC1OC(=O)C[C@@H](O)[C@H](C)[C@@H](OC2OC(C)CC(N(C)C)C2O)[C@@H](CC=O)C[C@@H](C)C(=O)/C=C/[C@]2(C)OC2C1C (some centres not stated),1.78 µM (active),–
CCCCCCCn1c(=O)c(C(=O)OC)c(N)c2ccccc21,6.31 µM (active),–
OC(c1ccccc1)(c1ccccc1)C1CCN(C(=S)NCCc2ccccc2)CC1,5.01 µM (active),–
CCC(C)(C)NC(=O)C(c1cccc(OC)c1OC)N(CC(C)C)C(=O)CCC(=O)Nc1cc(C)on1 (configuration not stated),7.94 µM (active),–
CCOc1ccc(NC(=O)C[n+]2ccc(N(C)C)cc2)cc1,0.501 µM (active),–
CCn1cc(C(=O)O)c(=O)c2cc(F)c(N/N=C/c3ccccc3)cc21,10 µM (active),–
CN(C)S(=O)(=O)c1cc(NC(=O)c2cc(=O)c3ccccc3o2)ccc1Cl,5.01 µM (active),–
CCOc1ccc(CCNC(=O)CCCn2nc(C)c3c(C)n(-c4ccccc4)nc3c2=O)cc1,11.2 µM (active),–
COc1ccc(C2CC(=O)C3=C(C2)Nc2ccccc2NC3c2coc3ccccc3c2=O)cc1OC (configuration not stated),1.12 µM (active),–
O=C(N1CCOCC1)N1c2ccccc2Sc2ccccc21,–,-14.8%
c1ccc(SCc2cn(C[C@H]3CC[C@@H]([C@@H]4CC[C@H](Cn5cc(CSc6ccccc6)nn5)O4)O3)nn2)cc1,11.2 µM (active),–
CC1CCCN(Cc2c(O)ccc3c(=O)c(-c4nc5ccccc5s4)c(N)oc23)C1 (configuration not stated),0.316 µM (active),–
Cc1nn(Cc2ccccc2Cl)c(C)c1C(=O)Nc1nnc(C2CC2)s1,11.2 µM (active),–
C/C(=N\NC(=O)c1ccc(Cl)c(Cl)c1)c1ccc(Br)s1,2 µM (active),–
N#Cc1cc(C(=O)c2cc(Cl)ccc2O)cn(-c2ccccc2)c1=O,12.6 µM (active),–
NC(=O)CC(NC(=O)Cc1ccc(Br)cc1)c1ccc(NC2CC3CCC2C3)c([N+](=O)[O-])c1 (configuration not stated),12.6 µM (active),–
O=C(COc1cc2oc(=O)c3c(c2cc1Cl)CCC3)NCC(O)c1ccccc1 (configuration not stated),8.91 µM (active),–
ClC(/C=N/n1cnnc1)=C/c1ccccc1,10 µM (active),–
Cc1ccc(C(=O)NC2CCCCC2)cc1S(=O)(=O)N1CCCC1,10 µM (active),–
N#C/C(=C\C=C\c1ccccc1[N+](=O)[O-])C(=O)NC1CCCCC1,5.01 µM (active),–
O=C(Nc1ccsc1C(=O)O)c1cccc(C(F)(F)F)c1,–,0.077%
Cn1nnnc1Sc1ncnc2scc(-c3cccs3)c12,8.91 µM (active),–
